# Results reported in PubChem BioAssay (Tox21).
# Inconclusive results are not listed. Activity calls are given as the source filed them. Calls follow the shape of the dose curve; as a rule, active = well fitted inhibition curve with a large enough effect in the repeat runs; inconclusive = weak or mixed curves; inactive = flat fitted curve, though single readings scatter.
# Target: Voltage-gated inwardly rectifying potassium channel KCNH2 (Homo sapiens) (UniProt Q12809)
# Experiment: Human Ether-a-go-go-Related Gene (hERG) channel small molecule antagonists: fluorescence cell-based qHTS assay (AID 1671200);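 also: hERG-expressing U2OS cells given a thallium stimulus after FluxOR II dye loading; nearly all actives have a fitted effect of over 50% in size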
# Details: hERG-U2OS cells, FluxOR thallium flux fluorescence; series mostly up to 76.8 µM
# Outline: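 Kinetic two-minute fluorescence traces, sampled at 1 s, were collected following thallium stimulus of U2OS cells (1000 per well) that had been cultured overnight at 37 C and loaded with FluxOR II.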
# Sequence of Voltage-gated inwardly rectifying potassium channel KCNH2 (Homo sapiens) (Q12809 whole entry, looked up): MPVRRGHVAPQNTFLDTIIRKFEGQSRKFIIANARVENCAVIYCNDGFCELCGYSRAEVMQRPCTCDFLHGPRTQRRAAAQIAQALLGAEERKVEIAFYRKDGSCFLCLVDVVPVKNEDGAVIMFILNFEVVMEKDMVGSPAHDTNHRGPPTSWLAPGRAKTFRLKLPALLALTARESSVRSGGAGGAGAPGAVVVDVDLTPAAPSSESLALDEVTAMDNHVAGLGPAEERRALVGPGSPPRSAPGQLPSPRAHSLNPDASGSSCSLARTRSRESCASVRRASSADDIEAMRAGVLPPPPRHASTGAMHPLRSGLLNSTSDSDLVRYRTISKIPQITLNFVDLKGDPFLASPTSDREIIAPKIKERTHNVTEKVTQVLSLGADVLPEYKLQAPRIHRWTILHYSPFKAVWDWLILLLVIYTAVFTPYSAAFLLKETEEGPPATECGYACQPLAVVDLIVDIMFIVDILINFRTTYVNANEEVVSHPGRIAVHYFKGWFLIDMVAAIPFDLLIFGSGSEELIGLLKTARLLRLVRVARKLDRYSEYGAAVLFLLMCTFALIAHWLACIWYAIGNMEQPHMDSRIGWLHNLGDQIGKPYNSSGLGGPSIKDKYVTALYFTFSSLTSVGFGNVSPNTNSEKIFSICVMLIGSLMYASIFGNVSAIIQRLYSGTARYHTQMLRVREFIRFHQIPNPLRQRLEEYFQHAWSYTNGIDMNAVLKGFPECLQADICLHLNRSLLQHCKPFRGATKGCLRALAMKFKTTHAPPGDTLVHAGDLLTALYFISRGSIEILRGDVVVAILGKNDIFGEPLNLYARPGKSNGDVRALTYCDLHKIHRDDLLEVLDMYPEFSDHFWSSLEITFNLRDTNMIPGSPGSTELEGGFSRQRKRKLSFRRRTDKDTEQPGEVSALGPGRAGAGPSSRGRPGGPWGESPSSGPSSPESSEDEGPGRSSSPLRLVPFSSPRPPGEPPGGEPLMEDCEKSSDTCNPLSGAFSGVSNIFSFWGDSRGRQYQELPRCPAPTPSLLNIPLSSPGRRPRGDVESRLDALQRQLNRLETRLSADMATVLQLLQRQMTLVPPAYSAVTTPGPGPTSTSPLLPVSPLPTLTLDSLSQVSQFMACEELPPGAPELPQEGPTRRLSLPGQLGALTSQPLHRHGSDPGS
row,Structure (SMILES),outcome
1,O=c1[nH]c(=O)n([C@H]2C[C@H](O)[C@@H](CO)O2)cc1Br,inactive
2,CC(=O)CC(=O)Nc1ccccc1C,inactive
3,Fc1ccc(Br)cc1,inactive
4,CC(c1cc2ccccc2s1)N(O)C(N)=O (configuration not stated),inactive
5,C=CCOC(=O)c1ccccc1C(=O)OCC=C,inactive
6,CC1CCC(C(C)C)C(O)C1 (configuration not stated),inactive
7,Cc1cccnc1,inactive
